Results from PubChem BioAssay AID1259312 (Keith Lab, Institute of Cancer Science, University of …, 2017).
The campaign covered roughly 4,500 compounds. About 200 (4.4%) were called active. The full list was thinned out, with actives kept by preference. A number with no mark means an inactive call.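 How the source made its calls: active means cell survival measured by absorbance rises more than 2.5-fold over infected cells without compound; inactive means the rest.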

Test: survival after telomere uncapping, modulators, primary screen, cell-based (AID 1259312);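 further: virus expresses mutant telomerase RNA that uncaps telomeres and kills cells; compound added 2 days after infection so exposure lasts 3 days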
Details: HCT116 + Ad-hTR-mut, MTT, 5 d; at 10 µM, stronger effect = higher value

SMILES	fold change
COc1cc(N=Cc2cc3ccccc3nc2Cl)c(OC)cc1Cl	3.58 (active)
CS(=O)(=O)NCCNC(=O)c1nonc1N	-1.3
O=S(=O)(Nc1cc(Cl)c(Cl)cc1Cl)c1ccc(Cl)cc1	3.01 (active)
Cn1c(=O)n(C)c2cc(CN3C(=O)c4ccccc4C3=O)ccc21	1.01
O=[N+]([O-])c1ccc(Cl)c(N2CCCC2)c1	2.03
Brc1csc(-c2cc(Br)cs2)c1	-1.44
O=[N+]([O-])c1ccc2c(c1)oc1ccc(S(=O)(=O)N3CCCC3)cc12	1.12
c1cnc(SCc2ccc3nsnc3c2)nc1	1.11
COCc1[nH]nc2c1C1(CCN(C)CC1)C(C#N)=C(N)O2	-1.21
CCc1sc(C(C2C(=O)CC(C)(C)CC2=O)C2C(=O)CC(C)(C)CC2=O)cc1Br	-6.02
O=[N+]([O-])c1ccc(Cl)cc1SCCO	3.06 (active)
N#CC1=C(N)C(C#N)=c2s/c(=C/c3c(F)cccc3Cl)c(=O)n2C1c1c(F)cccc1Cl (centres undefined)	2.98 (active)
CCc1sc(/C=C(/C#N)C(=O)OC(C)C)cc1Br	-3.71
COc1ccc(S(=O)(=O)N(CCO)C2CCCCC2)cc1	1.31
O=C(O)CN1C(=O)C(=O)c2cc(Br)ccc21	-1.45
Clc1ccc(Cl)c(N=Cc2cc3ccccc3nc2Cl)c1	1.49
CCOC(=O)CN(C1=NS(=O)(=O)c2ccccc21)c1ccccc1	1.02
N#Cc1c(N)nc2c(c1-c1cccc(Br)c1)CCCC2	2.68 (active)
N#Cc1c(C(F)(F)F)cc(-c2cccs2)[nH]c1=S	4.58 (active)
O=c1ccc2ccccc2[nH]1	-1.85
Nc1cccc(S(=O)(=O)N2CCCC2)c1	-1.08
NC(=O)c1c(NC(=O)C2COc3ccccc3O2)sc2c1CCCC2 (centres undefined)	-1.9
O=S(=O)(c1ccc(Br)cc1)N1CCCCCC1	1.7
CCOC(=O)c1c(NC(=O)CCl)sc2c1CCN(C(=O)OCC)C2	-1.2
CCOC(=O)C1=C(C)NC2=C(C(=O)CC(C)(C)C2)C1c1ccc(C)s1 (centres undefined)	-1.32
O=C1C=CC(=C(c2ccc(O)c(O)c2)c2ccccc2S(=O)(=O)O)C=C1O	1.05
NNC(=O)c1ccc(COc2ccc3c(c2)CCC3)o1	-1.37

SMILES	fold change
Oc1ccc(Br)cc1C=Nc1ccc(Cl)cn1	inactive
NCC12CC3CC(CC(C3)C1)C2	-1.38
CN(Cc1cccs1)C(=S)SCCO	1.27
CCCc1ccn(CCSCC)c1-c1cccs1	-2.47
CC(=O)OC[C@H]1O[C@@H](n2ncc(=O)[nH]c2=O)[C@H](OC(C)=O)[C@@H]1OC(C)=O	-1.81
O=C(Nc1ccc(Cl)cc1)Nc1ccc(Cl)cc1Cl	-2.79
O=S(=O)(Nc1nc2ccccc2nc1N1CCOCC1)c1ccccc1	-1.42
N=C(N)SCc1csc(N)n1	1.98
CN(C)CCCN1C(=O)C(O)=C(C(=O)c2ccco2)C1c1cccs1 (centres undefined)	1.06
NNC(=O)COc1ccc2c(c1Br)CCCC2	2.77 (active)
CCSCCOC(=O)C1=C(C)NC2=C(C(=O)CCC2)C1c1ccsc1 (centres undefined)	-1.16
O=[N+]([O-])c1c(Sc2nnnn2C2CCCCC2)ncnc1Sc1nnnn1C1CCCCC1	1.21
S=c1[nH]nc(COc2cccc3ccccc23)n1-c1ccccc1	3 (active)
Clc1ccc(N=Cc2cccc3ccccc23)nc1	1.13
CCOC(=O)/C(C#N)=C(\C#N)C(=O)OCC	1.04
Cc1cc(C)nc(Nc2ccc(N3CCOCC3)cc2)n1	-1.54
O=C(O)COc1ccc(Br)cc1/C=C1/NC(=O)NC1=O	1.24
CN1CCC2(CC1)C(C#N)=C(N)Oc1n[nH]c(C(=O)OC(C)(C)C)c12	-1.08
CC1(C)C=Cc2c(c3ccccc3[nH]c2=O)O1	-1.4
OC(c1ccccc1)c1nc2ccccc2[nH]1 (centres undefined)	-1.08
N#CCC(c1ccccc1)C(C#N)c1ccc(Br)cc1 (centres undefined)	-1.3
CC(C)(C)c1ccc(-c2nn(CN3CCC(c4ccccc4)C3)c(=S)n2-c2ccccc2)cc1 (centres undefined)	-1.84
CC1(C)CCC[C@@]2(C)C1CCC1(C)OC(=O)CC12 (some centres undefined)	-3.56
O=C(O)CCc1cn(CCC(=O)O)cn1	3 (active)
Nc1ccc(S(=O)(=O)Nc2ccc(Cl)nn2)cc1	2.5 (active)
CN(C(=O)CSC(=S)N1CCCC1)c1ccccc1	1.5
c1ccc(CC2=NCCN2)cc1	-1.2
